Shown are actives, neighbours in structure and some others; about 21% of the full set was active somewhere.
Gal4-VP16 FLuc = inhibits Gal4-VP16 luciferase reporter, ROR gamma counter-screen; Drosophila S2 Gal4-VP16 UAS-luciferase, luminescence, 20 h; AID 2546; 310,000 compounds, 3.5% hits; Potency, µM (series often up to 53.6 µM), inactives show at the highest dose activity, negative = inhibition, most hits filed as inhibitors;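 further: Gal4-VP16 expression switched on by copper sulfate through the metallothionein promoter; potency means the concentration at half of the fitted maximal effect; nearly all actives have a fitted effect of over 50% in size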
RORgamma inh = ROR gamma (mouse) transcription inhibition. P51450. Drosophila S2 Gal4-RORgamma UAS-luciferase reporter, 20 h. Potency, µM (doses to about 53.6 µM), for the others: top-dose activity change, negative = inhibition, most hits filed as inhibitors. 310,000 compounds, 5.4% hits; further: potency means the concentration at half of the fitted maximal effect; nearly all actives have a fitted effect of over 60% in size
Target sequence (P51450 whole entry, looked up, the tested form may be a part): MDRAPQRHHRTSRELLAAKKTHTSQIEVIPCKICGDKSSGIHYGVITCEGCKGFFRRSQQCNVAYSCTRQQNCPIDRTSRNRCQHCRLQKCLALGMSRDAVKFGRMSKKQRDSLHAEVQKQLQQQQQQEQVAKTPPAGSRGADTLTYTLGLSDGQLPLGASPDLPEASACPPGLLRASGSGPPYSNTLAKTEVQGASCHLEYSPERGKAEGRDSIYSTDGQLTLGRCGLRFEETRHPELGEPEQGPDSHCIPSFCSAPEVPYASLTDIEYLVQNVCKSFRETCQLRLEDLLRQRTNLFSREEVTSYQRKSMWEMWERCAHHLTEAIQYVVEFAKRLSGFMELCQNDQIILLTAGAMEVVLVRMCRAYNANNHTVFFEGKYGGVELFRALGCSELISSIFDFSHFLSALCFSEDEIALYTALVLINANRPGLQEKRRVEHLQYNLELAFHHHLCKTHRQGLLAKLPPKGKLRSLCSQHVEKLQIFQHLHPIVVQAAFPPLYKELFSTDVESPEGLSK
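Luciferase reporter read in Schneider cells carrying Gal4-RORγ (mouse) and UAS-Photinus luciferase; cells given compound 1 h before 700 uM copper sulfate induction, then incubated 20 h at ambient temperature.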
TDP1 cell noCPT = qHTS for Inhibitors of human tyrosyl-DNA phosphodiesterase 1 (TDP1): qHTS in cells in absence of CPT; DT40 Tdp1-/- hTDP1 cells, no CPT, ATP luminescence, 48 h; Potency, µM (doses to about 46.2 µM), inactives show at the top dose activity change, negative = growth inhibition, usual class: inhibitors; 420,000 compounds, 15% hits; further: potency means the concentration at half of the fitted maximal effect; nearly all actives have a fitted effect of over 55% in size
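Cells were dispensed at 400 per well, compounds added by pin tool, plates incubated ≥48 hr at 37 °C, then CellTiter-Glo added for 30 min at room temperature before luminescence reading. Line: DT40 Tdp1-/- complemented with hTDP1; camptothecin omitted.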
ELG1 repair inh = blocks ELG1-dependent DNA repair in HEK293T cells; HEK293T ELG1-luciferase reporter, luminescence, 16 h; DNA damage induced by 5-fluorouridine; Potency, µM (doses to about 46.1 µM), inactives show at the highest dose activity change, negative = inhibition, actives largely listed as inhibitors; 330,000 compounds, 2.3% hits; AID 504467; further: potency means the concentration at half of the fitted maximal effect; nearly all actives have a fitted effect of over 55% in size
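DMSO vehicle served as the neutral condition. Each well held 2,000 cells given 5-fluorouridine plus compound; after 16 hr at 37 °C/5% CO2, ONE-Glo was added and luciferase measured 30 min later.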
IL-1B inflam inh = blocks inflammasome-driven IL-1 beta release; AID 743279; activity change, % at 57.5 µM; 360,000 compounds, 4.7% hits; THP-1 LPS/ATP IL-1B secretion, AlphaLISA, 16 h; active compounds read low; in the data active means activity change below about -50%; inconclusive means mostly about -30% to -49%
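THP-1 cells pretreated 1 hr with compounds (up to 57.5 uM final), then stimulated with LPS (250 ng/mL final) plus ATP (1.25 mM final); secreted IL-1B measured by AlphaLISA after 16 hr, decreased signal indicating inhibition.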
DT40 TDP1 CPT = DT40-hTDP1 cell growth loss with CPT | chicken DT40 Tdp1-/-;hTDP1 cells + 20 nM CPT, ATP luminescence, 48 h | Potency, µM (series often up to 46.2 µM), for inactives: at the highest dose activity change, negative = growth inhibition, usual class: inhibitors | 420,000 compounds, 12% hits; further: potency means the concentration at half of the fitted maximal effect; nearly all actives have a fitted effect of over 55% in size
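Chicken DT40 Tdp1-/- cells stably complemented with human TDP1 were seeded at 400 cells/well in medium containing 20 nM camptothecin, exposed to pin-transferred compounds, and grown at 37 °C for at least 48 hr. Viability was read as ATP luminescence.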
* marks the source's active call; other numbers are inactive results; ? = inconclusive; / = no result shown; ! = a repeat was not active; [ ] = remark or other dose. Unless noted, the call rests on the fitted dose curve; in most records, active means well fitted curve in the direction sought with a large enough effect; inconclusive means small, poorly fitted or top-dose-only effect, or another doubt; inactive means no such curve, though single readings can be large; an effect the other way counts as inactive or inconclusive. On the % scale 0 is the no-effect control and ±100 the full control effect.

SMILES	Gal4-VP16 FLuc	RORgamma inh	TDP1 cell noCPT	ELG1 repair inh	IL-1B inflam inh	DT40 TDP1 CPT
O=C1CCC/C=C\C[C@H](CC(=O)N(CCO)Cc2ccccc2)C(=O)N2CCC[C@@H]2CO1	/	/	-14.2%	?	10.5	-2.5%
COc1ccc(NC(=O)N2CC3(CCN(S(=O)(=O)c4ccccc4)CC3)C2)cc1	26.0%	28.6%	?	/	/	?
Cc1c(Cl)cccc1NC(=S)NCCCN(C)C	-9.4%	-11.9%	5.1%	1.8%	-12.9	?
COC(=O)c1ccc(-n2c(C)cc(C(=O)CCl)c2C)cc1	-92.6%	11.2µM*	2.59µM*	?	-98.6*	2.91µM*
O=C(Cc1ccc[nH]c1=O)c1ccc(F)cc1	/	/	-8.8%	/	/	-1.3%
CN(CC(=O)Nc1ccccc1C(F)(F)F)C(=O)c1ccc(N2C(=O)CCC2=O)cc1	/	/	-1.8%	0.0%	13.1	20.3%
COC(=O)C(NC(=O)CCc1c(C)nc2c(-c3ccccc3)c(C)nn2c1C)C(C)C (stereo not drawn)	/	/	25.9µM*	/	/	?
Cc1cc(C)cc(NC(=O)Oc2ccccc2N2CCCCC2)c1	5.8%	-2.6%	-21.4%	-1.9%	/	0.3%
CC(=O)Oc1cc2c(s1)CCN(C(C(=O)C1CC1)c1ccccc1F)C2 (stereo not drawn)	/	/	-13.1%	/	/	6.1%
CCc1cccc(C)c1NC(=O)C1CC=CCC1C(=O)O (stereo not drawn)	-7.3%[10 µM]	-3.3%	20.6µM*	16.0%	-0.4	?
Cc1ccc(NC(=O)c2cc3ccccc3o2)cc1S(=O)(=O)N(C)C	?	13.2%	?	?	-11.4	29.1µM*
CCCCCCCCCC(=O)N[C@H](CN1CCOCC1)[C@H](O)c1ccccc1	?	-13.4%	23.1µM*!	/	-12.9	?
CCCCCC1CCC(c2n[nH]c(=S)n2C)CC1 (stereo not drawn)	3.98µM*	?	2.91µM*	?	3.7	7.31µM*
COc1ccc(NC(=O)c2cc(C3CCCCN3C(=O)c3ccccc3)on2)c(C)c1 (stereo not drawn)	/	/	9.2µM*	/	11.0	18.4µM*
CC(/C=C/c1cccc([N+](=O)[O-])c1)=N/NC(=O)c1cccnc1	5.01µM*	3.16µM*	?	-17.3%	-13.9	?
COc1cc2c(c(OC)c1OC)-c1ccc(NC(=O)c3ccc(F)cc3)c(=O)cc1[C@@H](NC(C)=O)CC2	0.6%	43.7%	7.31µM*	4.6%	13.7	8.2µM*
CCN(CC(=O)NCc1ccc(Cl)cc1)CC(=O)NC1(C#N)CCCC1	-4.1%	0.5%	-16.2%	6.7%	5.9	4.5%
Cc1ccc(-n2nc(C)c(/C=N/n3c(C)n[nH]c3=S)c2Cl)cc1	-7.4%	3.55µM*	?	-3.7%	30.0	?
O=C(Nc1cccc2c1CCCC2)c1cc(C2CCCCN2C(=O)CCCc2ccccc2)on1 (stereo not drawn)	/	/	?	/	0.0	16.4µM*
CC1(C(=O)NC2CCCCC2)CCC(=O)N1CCOc1ccccc1 (stereo not drawn)	/	/	-31.2%	/	-3.5	-0.7%
CC(C)NC(=O)NC(=O)COC(=O)CCCSc1nc2ccccc2s1	6.31µM*	11.2µM*	-7.5%	11.5%	21.5	-3.8%
NC(=O)N1CCN(CCCN2c3ccccc3Sc3cc(Cl)ccc32)CC1	/	/	?	/	-27.6	?
Cc1ccc(Nc2cc(C)nc(NCc3ccccc3)n2)cc1	?	?	2.59µM*	-24.0%	-228.5*	2.59µM*
COc1ccccc1Nc1nc2c(s1)CCC2	-13.8%	?	?	?	-11.1	14.6µM*
CSc1ccc(-c2sc(Nc3cccc4ccccc34)n[n+]2-c2ccccc2)cc1	?	?	?	2.9%	-17.1	?
O=C(/C=C\c1ccco1)Nc1nc(-c2ccc3ccccc3c2)cs1	-15.4%	6.8%	?	?	-72.3*	?
CC(=O)c1ccc(OCCCCOc2ccc(C(C)=O)cc2)cc1	-14.5%	-2.2%	-25.1%	18.6%	0.5	-21.6%
O=C(Cc1ccc(F)cc1)Nc1ccc(F)c([N+](=O)[O-])c1	-5.9%	14.8%	?	-6.0%	-29.3	?
